# Results from the antibiotic and cytotoxicity screens of Wong et al. (2023).
# The campaign covered roughly 39,000 compounds. About 3,300 (8.5%) were called active. The list comes from a sample in which actives are over-represented; it also holds similar structures and randomly drawn compounds.
# Test system: HepG2
# Assay: cytotoxicity call (relative viability < 0.9)
# Conditions: 10 µM
row,Structure (SMILES),cytotoxicity call
1,CC=Cc1ccc2n(c1=O)C[C@H]1[C@H](CO)[C@@H](C(=O)NC3CCC3)N(S(C)(=O)=O)[C@@H]21,inactive
2,CSC(=N)NCCC[C@@H](N)C(=O)O,inactive
3,C=C[C@](C)(O)CC/C=C(\C)C(=O)O[C@@H]1[C@@H](O[C@@](C)(C=C)CC/C=C(\C)C(=O)O[C@H]2C[C@@]3(C(=O)O[C@H]4OC[C@@H](O[C@H]5O[C@@H](CO)[C@@H](O)[C@@H](O[C@H]6O[C@@H](CO)[C@@H](O[C@H]7O[C@@H](CO)[C@@H](O)[C@@H](O)[C@@H]7O)[C@@H](O)[C@@H]6O)[C@@H]5O)[C@@H](O)[C@@H]4O)[C@@H](O)C[C@@]4(C)C(=CC[C@H]5[C@@]6(C)CC[C@@H](O[C@H]7O[C@@H](CO)[C@@H](O[C@H]8O[C@@H](CO)[C@@H](O)[C@@H](O[C@H]9OC[C@@H](O)[C@@H](O)[C@@H]9O)[C@@H]8O)[C@@H](O)[C@@H]7O)C(C)(C)[C@@H]6CC[C@@]54C)[C@@H]3CC2(C)C)OC[C@@H](O)[C@H]1O,active
4,C[C@@H]1CN([C@H](C)CO)C(=O)c2cc(NC(=O)Nc3cccc4ccccc34)ccc2O[C@@H]1CN(C)Cc1ccccc1,active
5,Cc1noc(C)c1S(=O)(=O)Nc1ccc2c(c1)C(=O)N([C@H](C)CO)C[C@@H](C)[C@H](CN(C)S(=O)(=O)c1ccccc1)O2,inactive
6,CC(C)CC#Cc1ccc2c(c1)O[C@@H](CN(C)C(=O)C1CCOCC1)[C@H](C)CN([C@H](C)CO)S2(=O)=O,inactive
7,C[C@@H]1CN([C@@H](C)CO)C(=O)c2cc(NC(=O)Nc3ccc4c(c3)OCO4)ccc2O[C@@H]1CN(C)Cc1ccc(-c2ccccc2)cc1,active
8,C[C@@H]1CCCCO[C@H](CN(C)C(=O)c2ccncc2)[C@H](C)CN([C@H](C)CO)C(=O)c2cc(NS(C)(=O)=O)ccc2O1,inactive
9,C=CCNC1=C2C[C@H](C)C[C@H](OC)[C@@H](O)[C@H](C)/C=C(\C)[C@H](OC(N)=O)[C@H](OC)/C=C/C=C(\C)C(=O)NC(=CC1=O)C2=O,active
10,Nc1cccc(=O)[nH]1,inactive
11,O=C(Nc1cc(C(F)(F)F)cc(C(F)(F)F)c1)Nc1c(Br)cc(Br)cc1-c1nn[nH]n1,inactive
12,C[C@H]1CN([C@@H](C)CO)C(=O)c2cc(NC(=O)Cn3cnnn3)ccc2O[C@H]1CN(C)S(=O)(=O)c1cccs1,inactive
13,C[C@@H]1CN([C@@H](C)CO)C(=O)c2cc(NC(=O)Cn3cnnn3)ccc2O[C@H]1CN(C)S(=O)(=O)c1ccc(Cl)cc1,inactive
14,C[C@@H]1CN([C@H](C)CO)C(=O)c2cccc(NC(=O)C3CCOCC3)c2O[C@@H]1CN(C)Cc1ccncc1,inactive
15,CCN[C@H]1CCS(=O)(=O)C1,inactive
16,CO[C@@H](CN(C)S(=O)(=O)c1cccc(Cl)c1)[C@@H](C)CN([C@@H](C)CO)S(=O)(=O)c1cccc(Cl)c1,inactive
17,COCCOC(=O)N1C(=O)[C@@]2(c3cc(C#CC4(O)CCCCCC4)ccc31)[C@H](c1ccc(OCCO)cc1)N1[C@H](c3ccccc3)[C@H](c3ccccc3)OC(=O)[C@H]1[C@@H]2C(N)=O,inactive
18,C[C@@H]1CN([C@@H](C)CO)C(=O)Cc2cc(NC(=O)Nc3ccc4c(c3)OCO4)ccc2O[C@@H]1CN(C)Cc1ccc(-c2ccccc2)cc1,inactive
19,O=S1(=O)C[C@H](NCc2cccnc2)[C@@H](O)C1,inactive
20,COCC#Cc1ccc2c(c1)O[C@@H](CN(C)S(=O)(=O)c1ccc(OC)cc1)[C@H](C)CN([C@H](C)CO)S2(=O)=O,inactive

row,Structure (SMILES),cytotoxicity call
1,C[C@H](CO)N1C[C@H](C)[C@@H](CN(C)S(=O)(=O)c2ccc(Cl)cc2)OCCCC[C@H](C)Oc2ccc(NS(=O)(=O)c3cccs3)cc2C1=O,inactive
2,C[C@@H]1CCCCO[C@H](CN(C)C(=O)Nc2ccc(F)cc2)[C@H](C)CN([C@H](C)CO)C(=O)c2cc(NS(=O)(=O)c3ccccc3)ccc2O1,inactive
3,COc1ccc(NC(=O)N(C)C[C@H]2Oc3ccc(NC(=O)Nc4cccc5ccccc45)cc3C(=O)N([C@@H](C)CO)C[C@@H]2C)cc1,inactive
4,C[C@@H]1CN([C@H](C)CO)S(=O)(=O)c2ccc(C#Cc3cccc(F)c3)cc2O[C@H]1CN(C)S(=O)(=O)c1ccccc1F,inactive
5,C[C@H](CCC(=O)NCC(=O)NCCS(=O)(=O)O)[C@H]1CC[C@H]2[C@@H]3[C@H](O)C[C@@H]4C[C@H](O)CC[C@]4(C)[C@H]3C[C@H](O)[C@]12C,active
6,Cc1c(N)nc([C@H](CC(N)=O)NC[C@H](N)C(N)=O)nc1C(=O)N[C@H](C(=O)N[C@H](C)[C@@H](O)[C@H](C)C(=O)N[C@H](C(=O)NCCc1nc(-c2nc(C(=O)NCCCNCCCCN)cs2)cs1)[C@@H](C)O)[C@@H](O[C@@H]1O[C@@H](CO)[C@@H](O)[C@H](O)[C@@H]1O[C@@H]1O[C@H](CO)[C@@H](O)[C@H](OC(N)=O)[C@@H]1O)c1c[nH]cn1,inactive
7,C[C@@H]1CCCCO[C@@H](CN(C)S(=O)(=O)c2ccc(Cl)cc2)[C@@H](C)CN([C@H](C)CO)C(=O)c2cc(NC(=O)Nc3ccc4c(c3)OCO4)ccc2O1,inactive
8,O=C1CCC(C(=O)N2CSCC2C(=O)O)N1 (centres undefined),active
9,O=C(C[C@@H]1CC[C@H]2[C@@H](COC[C@@H](O)CN2C(=O)c2ccccc2)O1)NCCCN1CCOCC1,inactive
10,CCOC(=O)CCc1n[nH]c(=O)[nH]c1=O,inactive
11,C[C@H]1CN([C@@H](C)CO)C(=O)c2cccc(NC(=O)Nc3ccc(F)cc3)c2O[C@@H]1CN(C)Cc1ccc(C(F)(F)F)cc1,inactive
12,C[C@H](CO)N1C[C@H](C)[C@H](CN(C)S(=O)(=O)c2cn(C)cn2)Oc2c(NC(=O)Nc3ccc(F)cc3)cccc2C1=O,inactive
13,CN(C)Cc1cn(CC[C@H]2CC[C@@H](NS(=O)(=O)c3ccccc3)[C@H](CO)O2)nn1,inactive
14,CC(C)NC(=O)Nc1cccc2c1O[C@@H](CN(C)S(=O)(=O)c1cn(C)cn1)[C@@H](C)CN([C@H](C)CO)C2=O,inactive
15,C[C@H](CO)N1C[C@H](C)[C@@H](CN(C)Cc2ccc(-c3ccccc3)cc2)Oc2ccc(NC(=O)CCC(F)(F)F)cc2C1=O,inactive
16,C[C@H](CO)N1C[C@H](C)[C@@H](CN(C)C(=O)Nc2cccc3ccccc23)OCCCC[C@H](C)Oc2ccc(NC(=O)CCCN(C)C)cc2C1=O,inactive
17,C[C@@H]1CN([C@H](C)CO)C(=O)c2cc(NC(=O)c3ccccc3)ccc2O[C@@H](C)CCCCO[C@H]1CN(C)S(=O)(=O)c1ccc(Cl)cc1,active
18,Cc1cc2n(c(=O)c1C(N)=O)CCO2,inactive
19,Cc1noc(C)c1NC(=O)Nc1ccc2c(c1)C(=O)N([C@H](C)CO)C[C@H](C)[C@H](CN(C)S(C)(=O)=O)O2,inactive
20,COc1ccc(S(=O)(=O)N(C)C[C@@H]2Oc3ccc(N(C)C)cc3C(=O)N([C@H](C)CO)C[C@H]2C)cc1,inactive

row,Structure (SMILES),cytotoxicity call
1,CCOC(=O)CN1C(=O)c2ccccc2C1=O,inactive
2,C[C@@H]1CN([C@@H](C)CO)C(=O)c2c(c3ccccc3n2C)-c2ccccc2CO[C@@H]1CN(C)S(=O)(=O)c1ccc(Cl)cc1,inactive
3,C[C@H]1CN([C@@H](C)CO)C(=O)c2cccc(NC(=O)Nc3ccc(F)cc3)c2O[C@@H]1CN(C)Cc1ccc(C(=O)Nc2ccccc2N)cc1,inactive
4,CC(C)(C)S(=O)N1Cc2cc(C(=O)NCc3ccc4c(c3)OCO4)nc(-c3cccc(-c4cccc(F)c4)c3)c2[C@H]1CCO (some centres undefined),active
5,C[C@H](O)C#Cc1ccc2c(c1)O[C@@H](CN(C)C(=O)Nc1ccccc1)[C@@H](C)CN([C@@H](C)CO)S2(=O)=O,inactive
6,C[C@H](CO)N1C[C@H](C)[C@H](CN(C)Cc2ccc3c(c2)OCO3)OCCCC[C@H](C)Oc2ccc(NS(=O)(=O)c3ccccc3)cc2C1=O,inactive
7,CC[C@@H](NC)C(=O)O,inactive
8,COCC(=O)N(C)C[C@@H]1Oc2cc(-c3ccc(C#N)cc3)ccc2S(=O)(=O)N([C@H](C)CO)C[C@H]1C,inactive
9,C[C@@H]1CCCCO[C@H](CN(C)C(=O)Nc2ccc(C(F)(F)F)cc2)[C@@H](C)CN([C@H](C)CO)C(=O)c2cc(NC(=O)CCCCCC(=O)Nc3ccccc3N)ccc2O1,inactive
10,COc1cc2c(cc1OC)C(=O)NCC2,active
11,Cc1cc(C(=O)Nc2cccc3c2O[C@@H](CN(C)C(=O)NC2CCCCC2)[C@H](C)CN([C@@H](C)CO)C3=O)n(C)n1,inactive
12,C[C@@H]1CN([C@H](C)CO)C(=O)c2cccc(NC(=O)Nc3ccc(C(F)(F)F)cc3)c2O[C@@H]1CN(C)C(=O)Nc1ccc2c(c1)OCO2,inactive
13,C[C@@H]1CCCCO[C@@H](CN(C)C(=O)Nc2ccc(C(F)(F)F)cc2)[C@@H](C)CN([C@H](C)CO)C(=O)c2cc(NS(=O)(=O)c3ccc(F)cc3)ccc2O1,active
14,Cc1noc(C)c1NC(=O)Nc1ccc2c(c1)C(=O)N([C@@H](C)CO)C[C@@H](C)[C@H](CN(C)Cc1ccc(Cl)c(Cl)c1)OCCCC[C@H](C)O2,inactive
15,C[C@@H]1CN([C@@H](C)CO)C(=O)c2cc(NC(=O)CCC(F)(F)F)ccc2O[C@H]1CN(C)Cc1ccc(Cl)c(Cl)c1,active
16,C[C@H]1CCCCO[C@H](CN(C)C(=O)c2ccccc2)[C@@H](C)CN([C@@H](C)CO)C(=O)c2cc(NC(=O)NC3CCCCC3)ccc2O1,inactive
17,Cc1ccc(S(=O)(=O)Nc2ccc3c(c2)C(=O)N([C@@H](C)CO)C[C@@H](C)[C@@H](CN(C)C(=O)Nc2ccccc2)OCCCC[C@@H](C)O3)cc1,inactive
18,CC(C)c1nc(CN(C)C(=O)N[C@@H](CCN2CCOCC2)C(=O)N[C@H](CC[C@H](Cc2ccccc2)NC(=O)OCc2cncs2)Cc2ccccc2)cs1,inactive
19,C[C@@H]1CN([C@H](C)CO)C(=O)c2cc(NC(=O)Cc3cn(C)c4ccccc34)ccc2O[C@H]1CN(C)C(=O)Nc1cccc2ccccc12,inactive
